About 2,000 (36%) of roughly 5,500 compounds were called active. Inconclusive results (about 18%) are left out. Cut-off read from the data, not from the text of the source: active = normalized growth mostly below about 0.91 (no sharp cut-off); inconclusive = no clear call, values can overlap the other calls; inactive = mostly above about 0.92. The list shows a part of the results.
Assay: chemical genetic growth profiling, strain panel (AID 1159580);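 note: tested at 20 µM; growth read once vehicle control cultures reached saturation at 30 °C; 1 = growth at the plate median or of vehicle wells; lower values mean less growth of the strain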
Conditions: S. cerevisiae deletion strains, growth OD
[1] = locus YAL040C, strain CLN3, hits give low values
[2] = locus YDR150W, strain NUM1, hits give low values
[3] = locus YDR363W, strain ESC2, hits give low values
[4] = locus YER002W, strain NOP16, hits give low values
[5] = locus YJR075W, strain HOC1, hits give low values
[6] = locus YMR307W, strain GAS1, hits give low values
[7] = locus YNL128W, strain TEP1, hits give low values
[8] = locus YNL175C, strain NOP13, hits give low values
[9] = locus YNL197C, strain WHI3, hits give low values
[10] = locus YNL224C, strain SQS1, hits give low values
[11] = locus YOR083W, strain WHI5 (second series), hits give low values
[12] = locus YCL061C, strain MRC1 (second series), hits give low values
[13] = locus YGR078C, strain PAC10, hits give low values
[14] = locus YPL055C, strain LGE1, hits give low values
[15] = locus YNL322C, strain KRE1, hits give low values
[16] = locus YAL013W, strain DEP1, hits give low values
[17] = locus YNL153C, strain GIM3, hits give low values
[18] = locus YHR030C, strain SLT2, hits give low values
[19] = locus YHR079C, strain IRE1, hits give low values
[20] = locus YJL095W, strain BCK1, hits give low values
[21] = locus YJR066W, strain TOR1, hits give low values
[22] = locus YLR113W, strain HOG1, hits give low values
[23] = locus YNL183C, strain NPR1, hits give low values
[24] = locus YOR231W, strain MKK1, hits give low values
[25] = locus YPL256C, strain CLN2, hits give low values

Measured: normalized growth

Nc1ncnc2c1ncn2C1CCCC1
inactive: [1] 1.01 | [2] 1 | [3] 1.02 | [4] 1.01 | locus YGR229C, strain SMI1, hits give low values 1.02 | [5] 1.04 | [6] 1.01 | [7] 1.03 | [8] 1.01 | [9] 1.01 | [10] 1.03 | [11] 1.01 | locus YPL241C, strain CIN2, hits give low values 1.01

Nc1ncnc2c1c(-c1ccc(Oc3ccccc3)cc1)cn2C1CCCC1
inactive: [1] 0.94 | [12] 1.01 | [3] 1.02 | [4] 1.02 | [13] 0.934 | [5] 1.02 | [8] 1.01 | [9] 1.1 | [10] 0.952 | [14] 0.989
active: [11] 0.838

C[C@@H]1O[C@@H](O[C@H]2C[C@@H](O)[C@]3(CO)[C@@H]4C(CC[C@]3(O)C2)[C@@]2(O)CC[C@H](C3COC(=O)C3)[C@@]2(C)C[C@H]4O)[C@H](O)[C@H](O)[C@H]1O (stereo not given in full)
inactive: [1] 0.998 | [12] 1 | [2] 0.996 | [3] 1 | [4] 0.996 | [13] 1.01 | [6] 1.01 | [8] 0.98 | [9] 1 | [10] 0.974 | [15] 1.01 | [11] 1.05 | [14] 1.01

N=C(N)SCCc1ccc(CCSC(=N)N)cc1
inactive: [16] 1.01 | [1] 1 | [12] 0.996 | [2] 1 | [3] 1.04 | [4] 0.996 | [5] 0.987 | [17] 0.964 | [8] 1 | [9] 1.03 | [10] 1.02 | [15] 1 | [11] 0.995 | [14] 1.02

CN(C)CCCSC(=N)N
inactive: [18] 0.951 | [19] 0.968 | [20] 0.963 | [21] 0.903 | [22] 0.982 | [23] 0.92 | [24] 0.966 | [25] 0.978

N=C(N)SCCN
inactive: [16] 1.06 | locus YAL021C, strain ccr4, hits give low values 0.98 | locus YAL026C, strain drs2, hits give low values 1 | locus YAL030W, strain snc1, hits give low values 1.01 | [1] 1.05 | locus YBL061C, strain skt5, hits give low values 1.01 | locus YBR009C, strain hhf1, hits give low values 1 | locus YBR023C, strain chs3, hits give low values 1 | locus YBR171W, strain sec66, hits give low values 1.01 | locus YBR231C, strain swc5, hits give low values 0.992 | locus YBR279W, strain paf1, hits give low values 0.998 | locus YCL011C, strain gbp2, hits give low values 1.01 | locus YCL016C, strain dcc1, hits give low values 0.999 | [12] 0.995 | locus YCL061C, strain MRC1, hits give low values 1.01 | locus YCL069W, strain vba3, hits give low values 1.01 | locus YCR088W, strain abp1, hits give low values 1 | locus YDL005C, strain med2, hits give low values 0.997 | locus YDL040C, strain nat1, hits give low values 0.998 | locus YDR001C, strain nth1, hits give low values 1.01 | locus YDR069C, strain doa4, hits give low values 0.999 | locus YDR137W, strain rgp1, hits give low values 1 | [2] 1.02 | locus YDR159W, strain sac3, hits give low values 0.995 | locus YDR195W, strain ref2 0.941 | locus YDR297W, strain sur2, hits give low values 1.01 | locus YDR334W, strain swr1, hits give low values 1 | locus YDR335W, strain msn5, hits give low values 1 | locus YDR392W, strain spt3, hits give low values 0.856 | locus YEL003W, strain gim4, hits give low values 1.01 | locus YEL037C, strain rad23, hits give low values 0.996 | locus YEL061C, strain CIN8 (second series), hits give low values 1 | [4] 0.986 | locus YER015W, strain faa2, hits give low values 1.01 | locus YER016W, strain bim1, hits give low values 1 | locus YER111C, strain swi4, hits give low values 1 | locus YER155C, strain BEM2 (second series), hits give low values 0.985 | locus YFR010W, strain ubp6, hits give low values 1.01 | locus YGL167C, strain pmr1, hits give low values 1.01 | locus YGL173C, strain kem1, hits give low values 1 | locus YGL227W, strain vid30, hits give low values 1 | locus YGL240W, strain doc1, hits give low values 0.985 | locus YGL253W, strain hxk2, hits give low values 1.01 | [13] 0.994 | locus YHR013C, strain ard1, hits give low values 0.969 | locus YHR027C, strain rpn1, hits give low values 1.01 | [18] 1.07 | [19] 1.07 | locus YHR142W, strain chs7, hits give low values 1.01 | locus YJL092W, strain hpr5, hits give low values 0.998 | locus YJL095W, strain BCK1 (second series), hits give low values 0.998 | [20] 1.04 | locus YJL115W, strain asf1, hits give low values 0.99 | locus YJL129C, strain trk1, hits give low values 1.03 | locus YJL154C, strain vps35, hits give low values 0.997 | locus YJL164C, strain tpk1, hits give low values 1.01 | locus YJL166W, strain qcr8, hits give low values 1.01 | locus YJL187C, strain SWE1, hits give low values 1 | [21] 0.976 | [5] 1.01 | locus YKL160W, strain elf1, hits give low values 0.996 | locus YKR026C, strain gcn3, hits give low values 1 | locus YKR091W, strain srl3, hits give low values 1 | locus YLL001W, strain dnm1, hits give low values 0.999 | locus YLL026W, hits give low values 0.999 | locus YLL041C, strain sdh2, hits give low values 1 | locus YLR027C, strain aat2, hits give low values 1.01 | [22] 1.03 | locus YLR221C, strain rsa3, hits give low values 1 | locus YLR258W, strain gsy2, hits give low values 1 | locus YLR262C, strain YPT6 (second series), hits give low values 0.991 | locus YLR320W, strain mms22, hits give low values 0.997 | locus YLR342W, strain FKS1, hits give low values 1.01 | locus YLR370C, strain arc18, hits give low values 1.01 | locus YLR384C, strain iki3, hits give low values 1 | locus YML120C, strain ndi1, hits give low values 0.999 | locus YMR058W, strain fet3, hits give low values 1 | locus YMR125W, strain sto1, hits give low values 0.993 | locus YMR129W, hits give low values 1.02 | locus YMR205C, strain PFK2, hits give low values 1.01 | locus YMR231W, strain pep5, hits give low values 0.998 | locus YMR263W, strain SAP30, hits give low values 1.01 | [6] 1.02 | locus YNL071W, strain lat1, hits give low values 1 | [7] 0.987 | [17] 1 | [8] 0.991 | [23] 0.989 | [9] 0.992 | locus YNL209W, strain ssb2, hits give low values 1.01 | [10] 1.01 | locus YNL248C, strain rpa49, hits give low values 1.01 | locus YNL322C, strain KRE1 (second series), hits give low values 0.998 | locus YNR049C, strain mso1, hits give low values 1 | locus YOR001W, strain rrp6, hits give low values 0.995 | locus YOR070C, strain gyp1, hits give low values 0.989 | locus YOR080W, strain dia2, hits give low values 0.996 | [11] 0.997 | locus YOR083W, strain WHI5, hits give low values 0.995 | locus YOR106W, strain vam3, hits give low values 1.04 | [24] 1.05 | locus YOR265W, strain rbl2, hits give low values 1.01 | locus YOR270C, strain vph1, hits give low values 1.06 | locus YOR290C, strain snf2, hits give low values 0.956 | locus YPL051W, strain arl3, hits give low values 0.994 | [14] 1.01 | locus YPL078C, strain atp4, hits give low values 1.01 | locus YPL106C, strain sse1, hits give low values 1 | locus YPL240C, strain hsp82, hits give low values 1.02 | [25] 1.12
active: locus YLR357W, strain rsc2, hits give low values 0.833

Reference: PubChem BioAssay AID1159580 (chemical genetic matrix, 2015)
